We go through 6 molecules from PubChem BioAssay (NCATS).

Results filed as inconclusive are left out. Activity calls are given as the source filed them. Unless noted, calls follow the shape of the dose curve; as a rule, active = well fitted curve in the direction sought with a large enough effect; inconclusive = small, poorly fitted or top-dose-only effect, or another doubt; inactive = no such curve, though single readings can be large; an effect the other way counts as inactive or inconclusive.

The nature of test [1]: Quantitative high throughput screen for delayed death inhibitors of the malarial parasite plastid, 48 hour incubation (AID 488752). Also: nearly all actives have a fitted effect of over 65% in size. Also: potency is read from the fitted curve at half-maximal effect. An outline of the steps: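 First, compound was pinned into RPMI 1640 medium containing 0.5% Albumax. Next, reporter-parasite-infected erythrocytes were added to 2% hematocrit and 0.1% parasitemia. After 48 h at 37 C under 5% CO2, luciferase detection reagent was added and luminescence read.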

Test [2] deals with Thioredoxin reductase 1, cytoplasmic (Rattus norvegicus) (UniProt O89049). The test is described as follows: qHTS Assay for Substrates of Mammalian Selenoprotein Thioredoxin Reductase 1 (TrxR1) (AID 488772).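 Also: series mostly up to about 57 µM; 0% is about no effect; a drop in NADPH fluorescence below the no-compound background marks a TrxR1 substrate.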 The essentials:
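In this dual-purpose format, potential substrates are identified from the first fluorescence read after selenite addition, not from the 8-minute delta. Rat enzyme is preincubated with NADPH and then with compound at ~22 deg C.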
Background: In qHTS, concentration-response curves come from the screen itself.

The target is the same in test [3]. Description: qHTS Assay for Inhibitors of Mammalian Selenoprotein Thioredoxin Reductase 1 (TrxR1) (AID 488773). Also: nearly all actives have a fitted effect of over 40% in size. Also: potency is read from the fitted curve at half-maximal effect. To be noted: Potency: inhibition. An outline of the steps:
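Inhibition is scored from the loss of NADPH fluorescence between first and last reads of an 8-min kinetic run. Selenite (400 uM) was the substrate, added after 15 min compound preincubation at room temperature.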

The target of test [4] is Flap endonuclease 1 (Homo sapiens) (UniProt P39748). Description: qHTS Validation Assay for the Inhibitors of Human Flap endonuclease 1 (FEN1) (AID 488816). Also: % is scaled to controls: 0 for no effect and ±100 for the full control effect. The essentials:
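Steps: add FEN1 (10 nM reagent) or buffer only; pin compounds; hold 15 min at room temperature; start with substrate, 50 nM final; read at 0 and 15 min; correct, normalize and fit a four-parameter Hill curve.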

In test [5] the target is Chromobox protein homolog 1 (Homo sapiens) (UniProt P83916). Description: qHTS Validation Assay for Inhibitors of HP1-beta Chromodomain Interactions with Methylated Histone Tails (AID 488953). Also: nearly all actives have a fitted effect of over 50% in size. Also: potency is read from the fitted curve at half-maximal effect. An outline of the steps: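 Disruption of preformed HP1-beta:H3K9me3 peptide complexes (both 50 nM, PBS pH 7.4 with 0.01% Tween-20) is measured by AlphaScreen after 30 min compound exposure at room temperature, using streptavidin donor and nickel chelate acceptor beads at 10 ug/mL final.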

The target in test [6] is Methanococcus maripaludis chaperonin (MmCpn) (UniProt Q6LX38). The test is described as follows: High-Throughput Screening for Modulators of Cytosolic Chaperonin Activity: MmCpn Primary Screen (AID 488978).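 Also: 50 nM MmCpn enzyme hydrolysing 30 µM ATP at 37 °C; 0% is about no effect.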 An outline of the steps:
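ADP formation read by HTRF Transcreener, 665/590 nm emission after 320 nm excitation. Enzyme: archaeal chaperonin at 50 nM final; substrate ATP 30 uM final; 10 min, 37C, after 5 min compound preincubation at RT.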

Test [7] concerns the target Transient receptor potential cation channel subfamily V member 1 (Homo sapiens) (UniProt Q8NER1). The test is described as follows: HTS Assay for Compounds that Act as Enhancers of the Vanilloid Receptor 1 (AID 488979). Also: 0% is about no effect. An outline of the steps: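 TRPV1-expressing cells loaded with Fluo-8 calcium dye; compounds added and calcium influx read kinetically for 3 min (agonist phase), then capsaicin at EC20 added and read 2 min more for enhancement. Fluorescence ex 480/em 520 nm.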

The target in test [8] is D(1A) dopamine receptor (Homo sapiens) (UniProt P21728). The test is described as follows: HTS Assay for Allosteric Agonists of the Human D1 Dopamine Receptor: Primary Screen for Agonists (AID 488981). Also: 0% is about no effect. The essentials:
(§1)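 Tetracycline-induced HEK293 T-REx cells force-coupled to calcium signalling were incubated overnight at 30 C and dye-loaded at room temperature. Calcium flux over 180 s after compound addition flagged agonists; a further 180 s read after EC20 dopamine flagged potentiators.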

The target is the same in test [9]. Description: HTS Assay for Allosteric Agonists of the Human D1 Dopamine Receptor: Primary Screen for Potentiators (AID 488982). Also: 0% is about no effect. The essentials:
as §1

For test [10] the target is unchanged. The test is described as follows: HTS Assay for Allosteric Agonists of the Human D1 Dopamine Receptor: Primary Screen for Antagonists (AID 488983).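 Also: calcium flux response to an EC80 dopamine challenge measured with no-wash dye; nearly all actives have a fitted effect of over 65% in size.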 Also: potency is read from the fitted curve at half-maximal effect. The essentials:
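Kinetic fluorescence at 1 cycle/sec tracked intracellular calcium in force-coupled, tetracycline-inducible HEK293 T-REx D1 cells. Loss of response to an EC80 dopamine dose, given 180 s after compound, marked antagonists.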

Test [11] is described as follows: Validation screen for small molecules that induce genotoxicity in human embryonic kidney (HEK293T) cells expressing luciferase-tagged ELG1 (AID 493106). Also: potency is read from the fitted curve at half-maximal effect. The essentials: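 Cells were dispensed at 2,000 per well, then 23 nL compound or DMSO was pinned in. After 16 hr at 37 °C and 5% CO2, ONE-Glo reagent was added. Luciferase activity was measured following 30 min at room temperature.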

In test [12] the target is Thyrotropin-releasing hormone receptor (Homo sapiens) (UniProt P34981). Description: qHTS for Small Molecule Agonists and Allosteric Enhancers of Human TRH Receptor: Validation Screen for Agonists (AID 493127;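 active = calcium activation more than 3 SD above the typical response in the agonist read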;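 also: intracellular calcium rise by fluo-8 fluorescence before TRH EC20 addition; 0% is about no effect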). As to conditions: TRH receptor agonist cell assay; at 2 µM; stronger effect = higher value. An outline of the steps: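 Compounds are added by online pintool to dye-loaded TRHR cells while fluorescence is recorded every second. A rise in calcium signal during the agonist read marks activation; a later 10 nM TRH addition (EC20) serves the separate enhancer mode.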

Test [13] in a line: qHTS for Inhibitors of Cell Surface uPA Generation: Validation Assay (AID 493164).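 Also: RAW 264.7 macrophage cells exposed to compound for 18 h; 0% is about no effect.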 An outline of the steps: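 ATP-Lite luminescence read-out: ATP remains high when uPA activity-dependent LF translocation into the cytoplasm is blocked. RAW 264.7 cells, 18 h compound exposure at 37 C; 7-point titration, 2.45 nM to 38.3 uM final.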
The target of test [14] is M-phase phosphoprotein 8 (Homo sapiens) (UniProt Q99549). Description: qHTS Validation Assay for Inhibitors for MPP8 Chromodomain Interactions with Methylated Histone Tails (AID 488949).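 Also: AlphaScreen signal from MPP8 chromodomain bound to biotinylated H3K9me3 peptide; top concentration of the series differs between compounds; % is scaled to controls: 0 for no effect and ±100 for the full control effect; nearly all actives have a fitted effect of over 55% in size.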 An outline of the steps: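 AlphaScreen read-out: streptavidin donor and nickel chelate acceptor beads (final 10 ug/mL), 30 min in the dark at RT. Complex of 50 nM MPP8 and 50 nM b-H3(1-18)K9me3 peptide had been exposed to compounds for 30 min beforehand.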

Test [15] has as its target ATPase family AAA domain-containing protein 5 (Homo sapiens) (UniProt Q96QE3). The test is described as follows: Validation screen for small molecules that inhibit ELG1-dependent DNA repair in human embryonic kidney (HEK293T) cells expressing luciferase-tagged ELG1 (AID 493107).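 Also: cells co-treated with the DNA-damaging agent 5-fluorouridine alongside compound; series mostly up to about 46 µM; % is scaled to controls: 0 for no effect and ±100 for the full control effect; inhibitors lower the ELG1-luciferase luminescence signal; nearly all actives have a fitted effect of over 70% in size.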 The essentials:
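Cells are dispensed in 1536-well format, then 5-fluorouridine and compound are pinned in. After a 16 hr incubation at 37 °C and 5% CO2, ONE-Glo is added and luciferase measured on a CCD imager.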

The nature of test [16]: Nrf2 qHTS screen for inhibitors: Validation (AID 493153; active = well fitted inhibition curve with a large enough effect in the main read-out, with a control signal flat, not every such curve was filed as active). To be noted: Potency: luciferase luminescence; viability change: measured here: cytotoxicity max response. An outline of the steps:
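A549 ARE_Fluc, 5% FBS OPTI-MEM; cpd titration, 18-24 h, 37°C/5% CO2. Read 1: CellTiter-Fluor (Ex 405/Em 525), cytotox. Read 2: luciferase lum, Nrf2 activity.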

Test [17] can be described thus: Quantitative high throughput screen for delayed death inhibitors of the malarial parasite plastid, 96 hour incubation (AID 488745). Also: nearly all actives have a fitted effect of over 70% in size. Also: potency is read from the fitted curve at half-maximal effect. An outline of the steps:
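Readout is firefly luciferase luminescence from an integrated reporter in P. falciparum; lower signal marks inhibited growth. Cultures at 2% hematocrit and 0.1% parasitemia were treated with compound across two generations (96 h, 37 C, 5% CO2).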

The target in test [18] is Thyrotropin receptor (Homo sapiens) (UniProt P16473). Description: qHTS Assay for Antagonists of the Thyroid Stimulating Hormone Receptor (AID 488980). Also: series mostly up to about 58 µM; 0% is about no effect. An outline of the steps: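 TSHR-HEK293 cells; 70 uM RO 20-1724 PDE inhibitor; compound + EC80 TSH (4 nM final); anti-cAMP cryptate antibody/cAMP-d2 in lysis buffer, 30 min RT; HTRF 665/620 nm read.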
Thyrotropin receptor (Homo sapiens), sequence (P16473 whole entry, looked up): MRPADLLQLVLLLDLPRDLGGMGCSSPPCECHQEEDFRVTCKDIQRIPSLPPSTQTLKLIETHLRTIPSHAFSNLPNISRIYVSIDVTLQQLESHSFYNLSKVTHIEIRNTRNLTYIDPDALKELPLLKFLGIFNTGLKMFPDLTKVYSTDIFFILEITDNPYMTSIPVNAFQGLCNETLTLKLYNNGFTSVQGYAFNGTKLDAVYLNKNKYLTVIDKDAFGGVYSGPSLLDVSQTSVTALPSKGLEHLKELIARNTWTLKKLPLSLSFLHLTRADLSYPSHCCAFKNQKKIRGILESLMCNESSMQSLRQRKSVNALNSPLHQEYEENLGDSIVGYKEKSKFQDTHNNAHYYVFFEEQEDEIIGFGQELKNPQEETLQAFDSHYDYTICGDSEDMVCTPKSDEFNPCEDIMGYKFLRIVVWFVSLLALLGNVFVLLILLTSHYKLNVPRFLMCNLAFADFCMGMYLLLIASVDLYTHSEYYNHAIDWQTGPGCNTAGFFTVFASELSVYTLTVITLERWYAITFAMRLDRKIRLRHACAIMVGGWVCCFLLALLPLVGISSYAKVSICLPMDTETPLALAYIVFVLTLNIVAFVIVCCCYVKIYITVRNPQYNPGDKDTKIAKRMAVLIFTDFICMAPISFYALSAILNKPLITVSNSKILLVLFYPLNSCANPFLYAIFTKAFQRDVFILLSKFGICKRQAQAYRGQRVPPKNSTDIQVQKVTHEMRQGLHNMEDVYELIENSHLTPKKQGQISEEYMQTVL

Methanococcus maripaludis chaperonin (MmCpn), sequence (Q6LX38 1-543): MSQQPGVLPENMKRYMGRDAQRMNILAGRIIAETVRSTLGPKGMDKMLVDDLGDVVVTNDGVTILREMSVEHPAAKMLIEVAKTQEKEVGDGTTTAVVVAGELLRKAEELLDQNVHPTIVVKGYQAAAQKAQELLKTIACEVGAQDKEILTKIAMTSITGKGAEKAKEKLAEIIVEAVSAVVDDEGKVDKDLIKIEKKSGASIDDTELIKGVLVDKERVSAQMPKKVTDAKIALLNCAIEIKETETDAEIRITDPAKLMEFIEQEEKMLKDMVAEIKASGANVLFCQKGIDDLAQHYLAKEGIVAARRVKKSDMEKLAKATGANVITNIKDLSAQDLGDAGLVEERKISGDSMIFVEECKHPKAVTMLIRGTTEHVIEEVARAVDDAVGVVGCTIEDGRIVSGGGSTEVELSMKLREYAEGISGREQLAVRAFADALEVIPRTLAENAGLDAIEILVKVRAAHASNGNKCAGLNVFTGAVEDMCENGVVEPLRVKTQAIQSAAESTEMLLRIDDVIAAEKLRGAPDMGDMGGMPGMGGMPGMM
Flap endonuclease 1 (Homo sapiens), sequence (P39748 whole entry, looked up): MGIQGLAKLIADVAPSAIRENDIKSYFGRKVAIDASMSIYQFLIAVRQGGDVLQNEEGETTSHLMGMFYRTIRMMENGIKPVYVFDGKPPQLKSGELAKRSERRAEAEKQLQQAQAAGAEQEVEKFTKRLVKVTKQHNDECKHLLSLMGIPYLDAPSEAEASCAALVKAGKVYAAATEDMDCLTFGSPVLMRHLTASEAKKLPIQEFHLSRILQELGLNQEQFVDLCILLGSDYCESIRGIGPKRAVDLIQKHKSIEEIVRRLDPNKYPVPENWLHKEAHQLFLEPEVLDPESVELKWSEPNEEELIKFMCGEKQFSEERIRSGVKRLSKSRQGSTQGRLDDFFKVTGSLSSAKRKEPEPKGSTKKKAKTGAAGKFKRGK
Thyrotropin-releasing hormone receptor (Homo sapiens), sequence (P34981 whole entry, looked up): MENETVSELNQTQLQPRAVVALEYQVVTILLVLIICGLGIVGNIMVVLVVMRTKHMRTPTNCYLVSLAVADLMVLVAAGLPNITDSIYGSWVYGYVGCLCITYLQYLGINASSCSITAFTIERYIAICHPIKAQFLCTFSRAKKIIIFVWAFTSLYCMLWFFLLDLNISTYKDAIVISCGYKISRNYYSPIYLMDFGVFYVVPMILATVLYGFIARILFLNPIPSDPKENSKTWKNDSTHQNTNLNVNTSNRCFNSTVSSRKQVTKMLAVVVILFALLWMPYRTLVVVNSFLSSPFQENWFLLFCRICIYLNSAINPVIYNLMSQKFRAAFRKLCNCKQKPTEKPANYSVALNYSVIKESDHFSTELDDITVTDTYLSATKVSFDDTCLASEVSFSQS
Thioredoxin reductase 1, cytoplasmic (Rattus norvegicus), sequence (O89049 whole entry, looked up): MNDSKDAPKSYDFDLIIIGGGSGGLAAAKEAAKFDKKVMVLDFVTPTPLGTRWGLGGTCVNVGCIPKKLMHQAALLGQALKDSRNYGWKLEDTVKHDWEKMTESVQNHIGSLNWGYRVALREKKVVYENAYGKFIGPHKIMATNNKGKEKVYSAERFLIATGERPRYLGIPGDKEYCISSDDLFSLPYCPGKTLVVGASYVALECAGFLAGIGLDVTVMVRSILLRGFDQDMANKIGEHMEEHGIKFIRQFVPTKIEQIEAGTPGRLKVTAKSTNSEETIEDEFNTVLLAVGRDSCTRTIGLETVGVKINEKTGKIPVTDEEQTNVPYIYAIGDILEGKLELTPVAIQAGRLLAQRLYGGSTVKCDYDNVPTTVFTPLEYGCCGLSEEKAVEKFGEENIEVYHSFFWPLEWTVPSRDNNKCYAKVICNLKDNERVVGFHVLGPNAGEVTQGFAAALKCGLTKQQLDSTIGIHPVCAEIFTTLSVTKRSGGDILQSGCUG
D(1A) dopamine receptor (Homo sapiens), sequence (P21728 whole entry, looked up): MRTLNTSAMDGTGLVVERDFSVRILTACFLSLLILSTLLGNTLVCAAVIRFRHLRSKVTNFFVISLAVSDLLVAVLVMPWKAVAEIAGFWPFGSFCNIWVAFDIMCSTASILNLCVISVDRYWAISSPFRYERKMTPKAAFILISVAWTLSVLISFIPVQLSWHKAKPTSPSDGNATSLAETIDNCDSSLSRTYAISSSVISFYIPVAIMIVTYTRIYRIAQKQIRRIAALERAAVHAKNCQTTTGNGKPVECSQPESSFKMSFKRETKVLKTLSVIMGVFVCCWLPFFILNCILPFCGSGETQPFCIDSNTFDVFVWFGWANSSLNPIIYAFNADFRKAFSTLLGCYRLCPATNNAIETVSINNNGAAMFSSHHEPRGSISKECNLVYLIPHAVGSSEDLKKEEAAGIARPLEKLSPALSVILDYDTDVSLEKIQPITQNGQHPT
ATPase family AAA domain-containing protein 5 (Homo sapiens), sequence (Q96QE3 whole entry, looked up, the tested form may be a part): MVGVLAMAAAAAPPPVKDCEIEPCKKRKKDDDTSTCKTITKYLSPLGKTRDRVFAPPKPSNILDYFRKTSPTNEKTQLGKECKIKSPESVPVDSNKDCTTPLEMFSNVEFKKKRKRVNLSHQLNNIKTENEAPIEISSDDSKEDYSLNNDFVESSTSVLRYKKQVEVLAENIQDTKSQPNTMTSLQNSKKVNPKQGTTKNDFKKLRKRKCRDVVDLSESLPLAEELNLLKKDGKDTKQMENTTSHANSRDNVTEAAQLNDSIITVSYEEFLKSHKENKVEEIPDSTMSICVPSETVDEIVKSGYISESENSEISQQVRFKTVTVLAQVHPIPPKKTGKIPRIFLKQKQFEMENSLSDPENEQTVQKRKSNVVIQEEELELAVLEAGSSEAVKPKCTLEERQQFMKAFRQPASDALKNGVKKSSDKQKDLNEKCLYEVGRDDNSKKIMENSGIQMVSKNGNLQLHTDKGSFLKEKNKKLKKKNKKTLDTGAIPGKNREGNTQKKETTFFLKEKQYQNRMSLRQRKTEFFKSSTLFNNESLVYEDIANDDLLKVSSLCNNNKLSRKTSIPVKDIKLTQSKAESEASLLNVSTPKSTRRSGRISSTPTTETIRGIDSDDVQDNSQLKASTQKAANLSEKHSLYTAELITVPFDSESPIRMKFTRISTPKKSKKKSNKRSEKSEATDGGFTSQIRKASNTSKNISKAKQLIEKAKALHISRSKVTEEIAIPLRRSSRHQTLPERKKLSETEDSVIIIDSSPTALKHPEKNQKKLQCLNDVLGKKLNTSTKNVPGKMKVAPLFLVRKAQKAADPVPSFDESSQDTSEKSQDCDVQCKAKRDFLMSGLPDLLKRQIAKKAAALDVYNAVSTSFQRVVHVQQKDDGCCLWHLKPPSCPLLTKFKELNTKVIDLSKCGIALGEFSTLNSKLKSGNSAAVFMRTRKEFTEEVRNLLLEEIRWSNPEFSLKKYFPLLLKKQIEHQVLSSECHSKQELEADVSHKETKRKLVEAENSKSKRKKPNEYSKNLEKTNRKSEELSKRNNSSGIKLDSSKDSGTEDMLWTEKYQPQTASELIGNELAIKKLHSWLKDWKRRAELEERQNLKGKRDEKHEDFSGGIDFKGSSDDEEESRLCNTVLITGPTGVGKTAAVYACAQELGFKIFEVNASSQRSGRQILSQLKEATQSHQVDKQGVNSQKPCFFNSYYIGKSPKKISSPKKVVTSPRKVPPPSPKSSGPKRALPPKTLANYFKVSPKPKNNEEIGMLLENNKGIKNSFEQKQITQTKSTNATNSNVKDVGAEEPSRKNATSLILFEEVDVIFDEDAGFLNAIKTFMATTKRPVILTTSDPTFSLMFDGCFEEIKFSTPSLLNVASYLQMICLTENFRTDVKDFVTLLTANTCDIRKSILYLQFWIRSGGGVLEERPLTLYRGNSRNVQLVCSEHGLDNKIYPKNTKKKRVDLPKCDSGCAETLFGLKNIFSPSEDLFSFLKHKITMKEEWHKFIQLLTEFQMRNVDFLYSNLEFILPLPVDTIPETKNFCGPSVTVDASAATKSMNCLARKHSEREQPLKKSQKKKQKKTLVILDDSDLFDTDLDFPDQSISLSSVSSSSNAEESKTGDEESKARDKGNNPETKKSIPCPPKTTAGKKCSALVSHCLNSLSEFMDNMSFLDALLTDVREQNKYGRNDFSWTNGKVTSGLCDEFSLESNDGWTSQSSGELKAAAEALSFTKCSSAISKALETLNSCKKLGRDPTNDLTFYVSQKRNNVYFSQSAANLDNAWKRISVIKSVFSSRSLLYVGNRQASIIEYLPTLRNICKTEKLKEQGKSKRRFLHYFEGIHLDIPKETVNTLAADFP

As to `CC(=O)c1c(O)c(C)c(O)c(Cc2c(O)c3c(c(C(=O)/C=C/c4ccccc4)c2O)OC(C)(C)C=C3)c1O`, the Potency in test [1] is 14.7 µM (active); in test [3] it was 2.12 µM (active); in test [5], 12.6 µM (active). Further, the molecule was called inactive in test [2], in test [6], in test [7] and in [13]. For the same molecule, the Potency entry in [4], in test [8], in [9], in test [10] and in [11] was “inactive” each time. Also, the activation in test [12] is 7.12% (inactive).

Turning to `CN1CCC(c2c[nH]c3ccc(O)cc23)CC1`, the Potency entry in test [1], in test [3], in test [4], in test [14], in [5] and in test [8] was “inactive” each time. Also, the Potency entry in test [9], in test [11], in test [15] and in [16] was “inactive” each time. Moreover, the molecule was classed as inactive in [2], in [6], in test [7] and in [13]. Also, in test [10], the Potency was 6.31 µM (active). Also, the activation in [12] was 1% (inactive). Also, in test [16], the viability change is -1.47%.

For `COC(=O)N1CCN(C(=O)Cc2ccc(Cl)c(Cl)c2)C(CN2CCCC2)C1` (centres undefined), the Potency result in [17], in [3], in test [4], in test [14], in test [8] and in [9] was “inactive” throughout. Besides, the Potency result in test [10], in test [11], in test [15] and in test [16] was “inactive” in each case. For the same molecule, the call in [2], in test [6], in test [7], in [18] and in [13] was inactive. In [12], the activation was 0.875% (inactive). The viability change in [16] is 0.492%.

On to `OCc1cnc[nH]1`, for which the result in test [2], in [6], in test [7], in test [18] and in test [13] was inactive. Moreover, the Potency entry in test [3], in [4], in test [14], in test [8], in [10] and in [11] was “inactive” each time. For the same molecule, the Potency entry in [15] and in test [16] was “inactive” throughout. The activation in test [12] was 1% (inactive). Further, the viability change in test [16] is 1.78%.

For the molecule `CCCCCCCCCCCCCC(=O)O[C@@H]1[C@@H](C)[C@@]2(O)[C@@H](C=C(CO)C[C@@]3(O)C(=O)C(C)=C[C@@H]23)C2C(C)(C)[C@@]21OC(C)=O` (some centres undefined), the Potency was 11.7 µM (active) in test [17] and 0.0041 µM (active) in test [11]. Besides, the outcome in [2], in [6], in [7] and in [18] was inactive. The Potency result in test [3], in test [4], in test [14], in test [5], in [8] and in [9] was “inactive” each time. The Potency entry in test [10] and in test [16] was “inactive” each time. In addition, the activation in [12] is 0.75% (inactive). In addition, in test [16], the viability change is -19.6%.

On to `Oc1ccc2c3c1O[C@H]1c4[nH]c5ccccc5c4C[C@@]4(O)C(C2)N(CC2CC2)CCC314` (some centres undefined), for which the outcome in [2], in test [6], in test [18] and in test [13] was inactive. For the same molecule, the Potency result in test [3], in test [4], in test [14], in [5], in test [8] and in [9] was “inactive” throughout. In addition, the Potency result in test [10], in test [11], in test [15] and in [16] was “inactive” in each case. For the same molecule, the activation in test [12] was 1.69% (inactive). Moreover, the viability change in [16] is -8.87%.
